Test results: the antibiotic and cytotoxicity screens of Wong et al. (2023)
Out of some 39,000 compounds screened, about 3,300 (8.5%) were called active. The sample holds actives, similar compounds and a random draw of the others, so the mix is not that of the screen.

Test system: HepG2
Assay: cytotoxicity call (relative viability < 0.9)
Settings: 10 µM

Compound	cytotoxicity call
Nc1cccc(-c2cccs2)c1	inactive
O=C(C[C@@H]1CC[C@H]2[C@@H](COC[C@H](O)CN2C(=O)Nc2cccc(Cl)c2)O1)NCCCN1CCOCC1	inactive
C[C@@H]1CN([C@@H](C)CO)C(=O)Cc2cc(NC(=O)Nc3ccc(F)cc3)ccc2O[C@H]1CN(C)Cc1ccc(C(=O)Nc2ccccc2N)cc1	inactive
CN(C)CC#Cc1ccc([C@@H]2[C@H]3CN(C(=O)CN(C)C)CCCCN3[C@H]2CO)cc1	inactive
CCCN(C)C[C@@H]1Oc2cc(C#Cc3cccc(OC)c3)ccc2S(=O)(=O)N([C@H](C)CO)C[C@@H]1C	inactive
C[C@@H]1CN([C@@H](C)CO)C(=O)c2cc(NS(=O)(=O)c3cccs3)ccc2O[C@@H]1CN(C)S(=O)(=O)c1cccs1	inactive
C[C@@H]1CN([C@@H](C)CO)C(=O)c2cc(NC(=O)Nc3cccc4ccccc34)ccc2O[C@@H](C)CCCCO[C@H]1CN(C)Cc1ccccc1	active
O=C(C[C@H]1C[C@@H]2c3cc(NC(=O)NC4CCCC4)ccc3O[C@@H]2[C@@H](CO)O1)NCc1ccc(-c2ccccc2)cc1	active
Cc1noc(C)c1NC(=O)Nc1ccc2c(c1)C(=O)N([C@@H](C)CO)C[C@@H](C)[C@@H](CN(C)Cc1ccncc1)OCCCC[C@H](C)O2	inactive
Cc1noc(C)c1S(=O)(=O)Nc1ccc2c(c1)C(=O)N([C@@H](C)CO)C[C@H](C)[C@@H](CN(C)C(=O)Nc1ccc(C(F)(F)F)cc1)OCCCC[C@H](C)O2	active
COc1ccc(CN(C)C[C@H]2Oc3c(NC(=O)c4ccc(-c5nccs5)cc4)cccc3C(=O)N([C@@H](C)CO)C[C@@H]2C)cc1	inactive
Cc1noc(C)c1S(=O)(=O)Nc1ccc2c(c1)CC(=O)N([C@@H](C)CO)C[C@H](C)[C@@H](CN(C)Cc1ccc(C(=O)O)cc1)O2	inactive
COc1ccc(-c2cnc3c(c2)C(=O)N([C@@H](C)CO)C[C@H](C)[C@@H](CN(C)C(=O)C2CCOCC2)O3)cc1	inactive
COc1ccc([C@H]([C@@H](O)Cc2ccccc2)N(C[C@H](/C=C/c2ccccc2)CC(=O)N(C)C)[C@@H](Cc2ccccc2)C(OC)OC)cc1	active
CC(C)n1c(=S)[nH]c2ccccc21	active
C[C@@H]1CCCCO[C@H](CN(C)Cc2ccc(C(=O)O)cc2)[C@@H](C)CN([C@@H](C)CO)C(=O)c2cc(NC(=O)c3ccccc3)ccc2O1	inactive
NC(=O)c1ccc[n+](CC(=O)N2CCCCC2)c1	inactive
C[C@H](CO)N1C[C@H](C)[C@H](CN(C)C(=O)Nc2cccc3ccccc23)Oc2ccc(NC(=O)Nc3cccc4ccccc34)cc2C1=O	active
NNC(=O)CCCCCCC(=O)NO	inactive
C[C@@H]1CN([C@@H](C)CO)C(=O)c2cc(NC(=O)Nc3ccc(F)cc3)ccc2O[C@@H]1CN(C)C(=O)Nc1ccc(C(F)(F)F)cc1	inactive
Cc1ccc(S(=O)(=O)Nc2cccc3c2O[C@@H](CN(C)S(=O)(=O)c2ccc(F)cc2)[C@@H](C)CN([C@H](C)CO)C3=O)cc1	inactive
Cc1ccc(S(=O)(=O)N2CCNCC2)cc1	inactive
C[C@H](O)C#Cc1ccc2c(c1)O[C@H](CN(C)C(=O)c1ccncc1)[C@@H](C)CN([C@H](C)CO)S2(=O)=O	inactive
COc1ccc(C#Cc2ccc3c(c2)[C@]2(C(=O)N3)[C@H](C(N)=O)[C@H]3C(=O)O[C@H](c4ccccc4)[C@H](c4ccccc4)N3[C@@H]2c2ccccc2OCCO)cc1	active
O=C1CN(S(=O)(=O)Cc2ccccc2)C[C@H]2[C@@H](c3ccc(C#Cc4ccc(F)cc4)cc3)[C@H](CO)N12	inactive

Compound	cytotoxicity call
C[C@H](CO)N1C[C@H](C)[C@@H](CN(C)S(=O)(=O)c2ccccc2)Oc2c(NS(=O)(=O)c3ccc(F)cc3)cccc2C1=O	inactive
CC(C)(C(=O)O)c1ccc(C(O)CCCN2CCC(C(O)(c3ccccc3)c3ccccc3)CC2)cc1.Cl (stereo not drawn)	inactive
CCOC(=O)[C@H](Cc1c[nH]c2ccccc12)NC(=O)Cn1cc(C(=O)NO)nn1	inactive
CC(=O)NCC(=O)N1Cc2nccn2C[C@H](Cn2nc(C)nc2C)C1	inactive
C[C@H](CO)N1C[C@H](C)[C@H](CN(C)CC2CC2)OCCCC[C@H](C)Oc2ccc(NC(=O)Nc3ccc4c(c3)OCO4)cc2C1=O	inactive
C[C@@H]1CN([C@H](C)CO)C(=O)Cc2cc(NC(=O)Nc3ccc(C(F)(F)F)cc3)ccc2O[C@@H]1CN(C)Cc1ccc(-c2ccccc2)cc1	active
Cc1ccc(S(=O)(=O)Nc2ccc3c(c2)C(=O)N([C@H](C)CO)C[C@@H](C)[C@H](CN(C)C(=O)Nc2ccccc2)OCCCC[C@H](C)O3)cc1	inactive
C[C@H](CO)N1C[C@H](C)[C@@H](CN(C)Cc2ccc(C(=O)O)cc2)Oc2c(NC(=O)C3CC3)cccc2C1=O	inactive
COc1ccc(-c2oc3cc(OC)c(OC)c(OC)c3c(=O)c2OC)cc1	inactive
O=c1nc(NCc2ccco2)cc[nH]1	inactive
NC(=O)[C@@]1(CCS(=O)(=O)c2ccccc2)N=C(c2ccc(OCCCO)cc2)O[C@H]1c1ccccc1	inactive
C[C@@H]1CCCCO[C@H](CN(C)S(=O)(=O)c2ccc(F)cc2)[C@@H](C)CN([C@H](C)CO)C(=O)c2cc(NC(=O)Nc3ccc4c(c3)OCO4)ccc2O1	active
COc1ccccc1-c1cnc2c(c1)C(=O)N([C@H](C)CO)C[C@H](C)[C@H](CN(C)C(=O)c1cccnc1)O2	inactive
S=c1[nH]cnc2nc[nH]c12	active
CC(=O)n1cc([C@@H]2C=C(C(=O)NCc3ccccc3)O[C@H](OCc3ccc(CO)cc3)C2)c2ccccc21	inactive
C[C@H]1CCCCO[C@@H](CN(C)C(=O)Nc2ccc(F)cc2)[C@@H](C)CN([C@@H](C)CO)C(=O)c2cc(NS(=O)(=O)c3ccccc3)ccc2O1	inactive
[N-]=[N+]=Nc1ccccc1C[C@]1(C(=O)N2CCCCC2)N=C(c2ccc(OCCCO)cc2)O[C@H]1c1ccccc1	active
C[C@H]1CN([C@@H](C)CO)C(=O)c2c(c3ccccc3n2C)-c2ccccc2CO[C@H]1CN(C)Cc1ccccc1	inactive
CC[C@@H](C)c1ccc(NC(=O)c2ccc(N(CC)CC)cc2)cc1	inactive
O=C1CNCCN1C1CCCC1	inactive
C[C@H](CO)N1C[C@H](C)[C@@H](CN(C)Cc2ccc(-c3ccccc3)cc2)Oc2ccc(NC(=O)Nc3cccc4ccccc34)cc2CC1=O	inactive
Cn1cc(N2C[C@]3(COCCN(C(=O)C4(C#N)CC4)C3)OCC2=O)cn1	inactive
C[C@@H]1CN([C@@H](C)CO)C(=O)c2cc(NC(=O)C3CCCCC3)ccc2O[C@@H](C)CCCCO[C@@H]1CN(C)Cc1ccncc1	inactive
CC(C)(C)[C@H]1CCc2c(sc3nc(-c4ccccc4)cn23)C1	inactive
Cc1ccccc1S(=O)(=O)N(C)C[C@@H]1Oc2ccc(NC(=O)Nc3cccc(C(F)(F)F)c3)cc2CC(=O)N([C@@H](C)CO)C[C@@H]1C	inactive

Compound	cytotoxicity call
C[C@@H]1CCCCO[C@@H](CN(C)C(=O)Nc2cccc3ccccc23)[C@H](C)CN([C@@H](C)CO)C(=O)c2cc(NC(=O)c3ccccc3)ccc2O1	active
COCC#Cc1ccc2c(c1)O[C@@H](CN(C)C(=O)c1ccccc1)[C@H](C)CN([C@H](C)CO)S2(=O)=O	inactive
COc1ccc2c3c([nH]c2c1)[C@H](CO)N(C[C@]13CCN(CC1)Cc1ccc(cc1)F)C(=O)Nc1ccc(cc1)F	active
C[C@H](CO)N1C[C@H](C)[C@H](CN(C)Cc2ccc(C(F)(F)F)cc2)Oc2ccc(NC(=O)Nc3ccc(C(F)(F)F)cc3)cc2C1=O	active
COc1ccc([Si](C)(C)[C@@H]2[C@@H](CCO)O[C@]3(C(=O)N(Cc4ccc(N(C=O)c5ccccc5)cc4)c4ccccc43)[C@H]2C)cc1	active
COc1ccc(NC(=O)Nc2ccc3c(c2)C(=O)N([C@@H](C)CO)C[C@@H](C)[C@H](CN(C)S(=O)(=O)c2c(C)noc2C)OCCCC[C@@H](C)O3)cc1	inactive
C[C@@H]1CCCCO[C@H](CN(C)Cc2ccc3c(c2)OCO3)[C@@H](C)CN([C@H](C)CO)C(=O)c2cc(NC(=O)c3ccccc3)ccc2O1	inactive
CCC(C)C1OC2(C=CC1C)CC1CC(CC=C(C)C(OC3CC(OC)C(OC4CC(OC)C(NC(C)=O)C(C)O4)C(C)O3)C(C)C=CC=C3COC4C(O)C(C)=CC(C(=O)O1)C34O)O2 (stereo not drawn)	inactive
COc1ccc(NC(=O)Nc2ccc3c(c2)C(=O)N([C@@H](C)CO)C[C@@H](C)[C@@H](CN(C)S(=O)(=O)c2ccc(Cl)cc2)OCCCC[C@@H](C)O3)cc1	inactive
C[C@@H]1CCCCO[C@@H](CN(C)C(=O)Cc2ccccc2)[C@@H](C)CN([C@H](C)CO)C(=O)c2cc(NC(=O)NC3CCCCC3)ccc2O1	inactive
Cc1ccc(S(=O)(=O)Nc2ccc3c(c2)C(=O)N([C@H](C)CO)C[C@@H](C)[C@@H](CN(C)Cc2ccc(C(F)(F)F)cc2)OCCCC[C@H](C)O3)cc1	active
CN1C(=O)c2cc(NC(=O)C3CCCC3)ccc2OC[C@H]2O[C@H](CC(=O)NCCc3ccncc3)CC[C@@H]21	inactive
CS(=O)(=O)c1ccc(C(O)C(CO)NC(=O)C(Cl)Cl)cc1 (stereo not drawn)	inactive
O=S(=O)(NCC[C@@H]1CC[C@@H](NS(=O)(=O)c2ccccc2Cl)[C@H](CO)O1)c1ccc(Cl)cc1	inactive
C[C@@H]1CN([C@H](C)CO)C(=O)c2cc(NC(=O)C3CC3)ccc2O[C@@H]1CN(C)Cc1ccc2c(c1)OCO2	inactive
Cc1ccc(S(=O)(=O)N(C)C[C@H]2Oc3c(NS(=O)(=O)c4cccs4)cccc3C(=O)N([C@H](C)CO)C[C@H]2C)cc1	inactive
C[C@H](CO)N1C[C@H](C)[C@@H](CN(C)S(=O)(=O)c2cn(C)cn2)Oc2ncc(/C=C/c3ccccc3)cc2C1=O	inactive
Cc1ccc(S(=O)(=O)Nc2ccc3c(c2)C(=O)N([C@H](C)CO)C[C@H](C)[C@H](CN(C)Cc2ccc(Oc4ccccc4)cc2)O3)cc1	inactive
C[C@H](CO)N1C[C@H](C)[C@@H](CN(C)C(=O)NC2CCCCC2)OCCCC[C@H](C)Oc2ccc(NC(=O)Cc3ccccc3)cc2C1=O	inactive
C[C@@H]1CCCCO[C@@H](CN(C)C(=O)Nc2ccc(C(F)(F)F)cc2)[C@H](C)CN([C@H](C)CO)C(=O)c2cc(NS(=O)(=O)c3cccs3)ccc2O1	active
C[C@@H]1CN([C@@H](C)CO)C(=O)c2cc(NC(=O)Nc3cccc4ccccc34)ccc2O[C@@H](C)CCCCO[C@@H]1CN(C)S(=O)(=O)c1cccs1	inactive
C[C@H]1CN([C@@H](C)CO)C(=O)c2cccc(NC(=O)C3CC3)c2O[C@H]1CN(C)Cc1ccc2c(c1)OCO2	inactive
COCC#Cc1ccc([C@@H]2[C@H](CO)N3C(=O)CN(C(=O)c4ccncc4)C[C@@H]23)cc1	inactive
